Our source for the growth values is PubChem BioAssay (NCI).

The panel holds about 83,000 compounds, 20% with a hit somewhere; the sample as a whole holds those more often.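 Method: cells in 96-well plates; compound added at one concentration; 48 h incubation; percent growth measured; values under 10 scored active.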 Active and inactive are the calls of the source.

The subject of the first experiment is PC-3 prostate. The experiment can be described thus: NCI-60 one-dose screen, 48 h (100 = growth as untreated, 0 = no growth, -100 = all killed). The conditions noted are these: 10 µM unless noted.
For `O=C1NC(=O)c2c1c1c3cc(Br)ccc3[nH]c1c1oc3ccc(F)cc3c21`, the growth was -66% (active).

With `C#CCOc1ccc(/C=N/Nc2nc(-c3ccc(F)cc3)cs2)cc1OC`, the growth was 24.2% (inactive). Still for that read-out and setting: then `O=C1NC(=O)/C(=C/c2ccccc2OCc2cc3ccccc3nc2Cl)S1`, with 112% (inactive); and `Cc1ccc(NCC(=O)Cn2cc(COc3ccc(C=Nc4cnc5ccccc5c4)cc3)nn2)cc1`, with 106% (inactive); and `C/C(=N\N=C1/C(=O)Nc2ccccc21)c1ccc2c(c1)Nc1ccccc1S2`, with 63.6% (inactive). As to `C/C(=N\N=C1/C(=O)Nc2ccc(Cl)cc21)c1ccc2c(c1)Nc1ccccc1S2`, the growth was -5.59% (active). As to `CCN(CC)c1ccnc(CNCCSC(c2ccccc2)(c2ccccc2)c2ccc(C)cc2)c1`, the growth is -76.6% (active).

In the case of `Cc1cc2c(cc1Cl)C(=O)/C(=C/c1ccccc1)O2`, the growth is 29.8% (inactive).

With `COc1ccc(C(=O)/C=C/c2ccc(OCc3ccc(F)cc3)c(OC)c2)cc1OC`, the growth is 24% (inactive). Turning to `N=C1N=C(SCc2nc3ccccc3[nH]2)NC(=O)/C1=C/c1ccc(Cl)cc1`, the growth was 107% (inactive). Still for that read-out and setting: then `COc1ccc(C2CC(c3ccc(S(=O)(=O)NCCNc4nc(Nc5ccc(F)cc5)nc(N(C)C)n4)cc3)=Nc3c(N)nc(N)nc3N2)cc1` (stereo unspecified), with 53.7% (inactive).

On to `O=C(Cn1nc(-c2ccccc2)ccc1=O)N/N=C/c1ccc(N2CCOCC2)cc1`, for which the growth was 102% (inactive). For the compound `CC1(C)CC[C@]2(C(=O)O)CC[C@]3(C)C(=CCC4[C@@]5(C)C[C@@H](O)[C@@H]6OC(c7cccc(Br)c7)OC[C@@]6(C)C5CC[C@]43C)C2C1` (stereo partly specified), the growth is 25.3% (inactive). As to `COc1ccc(C(=O)/C=C/c2ccc(OCc3ccccc3)c(OC)c2)cc1OC`, the growth is 37% (inactive). Consider `O=C(N=Nc1c(O)[nH]c2ccc([N+](=O)[O-])cc12)c1ccc2nc(-c3ccccc3)[nH]c2c1`, for which the growth is 53.3% (inactive). Still for that read-out and setting: then `C/C(=N\N=C\c1cc([N+](=O)[O-])ccc1Cl)c1ccc2c(c1)Nc1ccccc1S2`, with 82.4% (inactive); and `C=C1CCC2C3(C)COC(c4ccc(F)cc4)OC3CCC2(C)C1C/C=C1/C(=O)OCC1O` (stereo unspecified), with -43.6% (active); and `CCCSc1nc(NCCc2c[nH]c3ccccc23)c(C#N)c(-c2ccc(OC)cc2)n1`, with 15.1% (inactive). On to `N/C(=N\c1nc2ccccc2s1)NC(=O)Nc1ccccc1Br`, for which the growth is 34.6% (inactive).

Turning to `COC(=O)/C=C/c1cccc2c1C(=O)NC(C)(c1cc3ccccc3oc1=O)N2` (stereo unspecified), the growth is 58.9% (inactive).

`Brc1ccc(-c2n(Cc3ccc4ccccc4c3)c(-c3ccccc3)c(-c3ccccc3)[n+]2Cc2ccc3ccccc3c2)cc1`: the growth is -29.3% (active). The same measure, in the same setting: then `Cc1cc2nc3c4ccccc4n(CCCN(C)C)c3nc2cc1C`, with -32% (active); and `O=S(=O)(Nc1cccc(-n2cnc3cc(-c4ccc(O)cc4)ccc32)c1)C1CC1`, with 40% (inactive). For `CN(C)c1ccnc(CNCCSC2(c3ccc(C(F)(F)F)cc3)c3ccccc3C=Cc3ccccc32)c1`, the growth is -3.49% (active). On the same count and under the same terms, under `CN(C)c1nc(NCCNS(=O)(=O)c2ccc(C3=Nc4c(N)nc(N)nc4NC(c4ccc(C(F)(F)F)cc4)C3)cc2)nc(Nc2ccc(F)cc2)n1` (stereo unspecified) stands 17.8% (inactive). The same measure, in the same setting: under `O=C(NN1C(=O)/C(=C/C=C/c2ccc([N+](=O)[O-])o2)SC1=S)c1ccc(Cl)cc1` stands -34.7% (active); under `COCOc1ccc2c(=O)c(C)c(C(=O)N[C@@H](Cc3ccccc3)C(O)C(=O)NCCc3ccc(OC)cc3)oc2c1` (stereo partly specified), 110% (inactive). Regarding `C#CCOc1cc(N(CC)CC)ccc1C(C(=O)NC(C)(C)C)N(C(=O)C1CCc2cc(F)ccc2O1)c1ccc(Br)cc1` (stereo unspecified), the growth is 38.8% (inactive). As for `Cn1cc(-c2nc(N)nnc2-c2c[nH]c3ccc(F)cc23)c2cccnc21`, the growth was 51.2% (inactive).

`COc1ccc(N2N=C(c3ccc4c(c3)OCO4)CC2c2cccc(NC(=O)CCNS(=O)(=O)c3ccc(Cl)cc3)c2)cc1` (stereo unspecified): the growth is 16.5% (inactive).

For `Cc1nc(Nc2ccccn2)sc1C(=O)CC(SCC(=O)Nc1ccc(Cl)cc1)c1ccccc1F` (stereo unspecified), the growth was 43.2% (inactive). On the same count and under the same terms, under `Cc1cccc(-c2nc(Nc3ccc(C)c(S(N)(=O)=O)c3)c3ccccc3n2)c1` stands 15.7% (inactive); under `S=C(Nc1ccccc1)Nc1ccc(OCc2nc3ccccc3[nH]2)cc1`, 42% (inactive).

The test system of another experiment is SK-MEL-5 melanoma. Described as above. The conditions noted are these: 10 µM unless noted.
Consider `O=C1NC(=O)c2c1c1c3cc(Br)ccc3[nH]c1c1oc3ccc(F)cc3c21`, for which the growth was 2.9% (active). Consider `C#CCOc1ccc(/C=N/Nc2nc(-c3ccc(F)cc3)cs2)cc1OC`, for which the growth was 3.86% (active). Still for that read-out and setting: under `O=C1NC(=O)/C(=C/c2ccccc2OCc2cc3ccccc3nc2Cl)S1` stands 67.6% (inactive).

On to `Cc1ccc(NCC(=O)Cn2cc(COc3ccc(C=Nc4cnc5ccccc5c4)cc3)nn2)cc1`, for which the growth was 102% (inactive).

`C/C(=N\N=C1/C(=O)Nc2ccccc21)c1ccc2c(c1)Nc1ccccc1S2`: the growth was 42% (inactive).

Turning to `C/C(=N\N=C1/C(=O)Nc2ccc(Cl)cc21)c1ccc2c(c1)Nc1ccccc1S2`, the growth is -15.6% (active). On the same count and under the same terms, then `CCN(CC)c1ccnc(CNCCSC(c2ccccc2)(c2ccccc2)c2ccc(C)cc2)c1`, with -99.6% (active). Take `Cc1cc2c(cc1Cl)C(=O)/C(=C/c1ccccc1)O2`: the growth was -75.4% (active). Same read-out and setting: under `COc1ccc(C(=O)/C=C/c2ccc(OCc3ccc(F)cc3)c(OC)c2)cc1OC` stands 17.8% (inactive); under `COc1cc(OC)c2c3nc4cc(C)c(C)cc4nc3n(CCN(C)C)c2c1`, 69.8% (inactive); under `N=C1N=C(SCc2nc3ccccc3[nH]2)NC(=O)/C1=C/c1ccc(Cl)cc1`, 98.3% (inactive). Turning to `COc1ccc(C2CC(c3ccc(S(=O)(=O)NCCNc4nc(Nc5ccc(F)cc5)nc(N(C)C)n4)cc3)=Nc3c(N)nc(N)nc3N2)cc1` (stereo unspecified), the growth is 71.7% (inactive). Turning to `O=C(Cn1nc(-c2ccccc2)ccc1=O)N/N=C/c1ccc(N2CCOCC2)cc1`, the growth is 92.4% (inactive).

For `CC1(C)CC[C@]2(C(=O)O)CC[C@]3(C)C(=CCC4[C@@]5(C)C[C@@H](O)[C@@H]6OC(c7cccc(Br)c7)OC[C@@]6(C)C5CC[C@]43C)C2C1` (stereo partly specified), the growth was 41.3% (inactive). The same measure, in the same setting: under `COc1ccc(C(=O)/C=C/c2ccc(OCc3ccccc3)c(OC)c2)cc1OC` stands 34.9% (inactive).

On to `O=C(N=Nc1c(O)[nH]c2ccc([N+](=O)[O-])cc12)c1ccc2nc(-c3ccccc3)[nH]c2c1`, for which the growth was 97.7% (inactive). On the same count and under the same terms, then `C/C(=N\N=C\c1cc([N+](=O)[O-])ccc1Cl)c1ccc2c(c1)Nc1ccccc1S2`, with 78.6% (inactive). Still for that read-out and setting: then `C=C1CCC2C3(C)COC(c4ccc(F)cc4)OC3CCC2(C)C1C/C=C1/C(=O)OCC1O` (stereo unspecified), with -90.3% (active); and `CCCSc1nc(NCCc2c[nH]c3ccccc23)c(C#N)c(-c2ccc(OC)cc2)n1`, with 29.5% (inactive). Turning to `N/C(=N\c1nc2ccccc2s1)NC(=O)Nc1ccccc1Br`, the growth was -55.3% (active). On the same count and under the same terms, under `O=C(Cn1c2c(sc1=O)[C@H]1[C@@H](O)[C@@H](O)[C@H](O)[C@@H]1CS2)N1CCOCC1` stands 102% (inactive); under `COC(=O)/C=C/c1cccc2c1C(=O)NC(C)(c1cc3ccccc3oc1=O)N2` (stereo unspecified), 78.5% (inactive); under `Brc1ccc(-c2n(Cc3ccc4ccccc4c3)c(-c3ccccc3)c(-c3ccccc3)[n+]2Cc2ccc3ccccc3c2)cc1`, -98.6% (active). Consider `COc1ccc(NC(=O)Cn2c3c(sc2=O)[C@H]2[C@@H](O)[C@@H](O)[C@H](O)[C@@H]2CS3)cc1`, for which the growth is 106% (inactive). Still for that read-out and setting: under `Cc1cc2nc3c4ccccc4n(CCCN(C)C)c3nc2cc1C` stands -94.4% (active).

Take `O=S(=O)(Nc1cccc(-n2cnc3cc(-c4ccc(O)cc4)ccc32)c1)C1CC1`: the growth was 12.6% (inactive).

As for `CN(C)c1ccnc(CNCCSC2(c3ccc(C(F)(F)F)cc3)c3ccccc3C=Cc3ccccc32)c1`, the growth is -97.1% (active). As to `CN(C)c1nc(NCCNS(=O)(=O)c2ccc(C3=Nc4c(N)nc(N)nc4NC(c4ccc(C(F)(F)F)cc4)C3)cc2)nc(Nc2ccc(F)cc2)n1` (stereo unspecified), the growth is -77.1% (active).

Turning to `O=C(NN1C(=O)/C(=C/C=C/c2ccc([N+](=O)[O-])o2)SC1=S)c1ccc(Cl)cc1`, the growth was -100% (active).

On to `COCOc1ccc2c(=O)c(C)c(C(=O)N[C@@H](Cc3ccccc3)C(O)C(=O)NCCc3ccc(OC)cc3)oc2c1` (stereo partly specified), for which the growth is 99.4% (inactive). On the same count and under the same terms, under `C#CCOc1cc(N(CC)CC)ccc1C(C(=O)NC(C)(C)C)N(C(=O)C1CCc2cc(F)ccc2O1)c1ccc(Br)cc1` (stereo unspecified) stands 81% (inactive).

Turning to `Cc1cc2nc3c4ccccc4n(CC4=NCCN4)c3nc2cc1C`, the growth is -91.7% (active). Regarding `Cn1cc(-c2nc(N)nnc2-c2c[nH]c3ccc(F)cc23)c2cccnc21`, the growth is 35.3% (inactive).

With `COc1ccc(N2N=C(c3ccc4c(c3)OCO4)CC2c2cccc(NC(=O)CCNS(=O)(=O)c3ccc(Cl)cc3)c2)cc1` (stereo unspecified), the growth is 24.2% (inactive). As to `Cc1nc(Nc2ccccn2)sc1C(=O)CC(SCC(=O)Nc1ccc(Cl)cc1)c1ccccc1F` (stereo unspecified), the growth is 4.3% (active). Same read-out and setting: under `Cc1cccc(-c2nc(Nc3ccc(C)c(S(N)(=O)=O)c3)c3ccccc3n2)c1` stands 29.5% (inactive); under `CN(C)CCn1c2ccccc2c2nc3cc(C(F)(F)F)ccc3nc21`, 28.3% (inactive). Consider `S=C(Nc1ccccc1)Nc1ccc(OCc2nc3ccccc3[nH]2)cc1`, for which the growth was 49.1% (inactive).
